97 compounds from PubChem BioAssay AID1903 (Southern Research Specialized Biocontainment Screening …, 2009) can be followed below.

One may read the inhibition as the change of the read-out against control, counted positive when it falls.

The campaign covered roughly 310,000 compounds. About 1,200 (0.39%) were called active. How the calls were made is not given here. A selection follows. Results with a measured potency or affinity are listed apart.

Large T antigen (Simian virus 40), sequence (P03070 whole entry, looked up): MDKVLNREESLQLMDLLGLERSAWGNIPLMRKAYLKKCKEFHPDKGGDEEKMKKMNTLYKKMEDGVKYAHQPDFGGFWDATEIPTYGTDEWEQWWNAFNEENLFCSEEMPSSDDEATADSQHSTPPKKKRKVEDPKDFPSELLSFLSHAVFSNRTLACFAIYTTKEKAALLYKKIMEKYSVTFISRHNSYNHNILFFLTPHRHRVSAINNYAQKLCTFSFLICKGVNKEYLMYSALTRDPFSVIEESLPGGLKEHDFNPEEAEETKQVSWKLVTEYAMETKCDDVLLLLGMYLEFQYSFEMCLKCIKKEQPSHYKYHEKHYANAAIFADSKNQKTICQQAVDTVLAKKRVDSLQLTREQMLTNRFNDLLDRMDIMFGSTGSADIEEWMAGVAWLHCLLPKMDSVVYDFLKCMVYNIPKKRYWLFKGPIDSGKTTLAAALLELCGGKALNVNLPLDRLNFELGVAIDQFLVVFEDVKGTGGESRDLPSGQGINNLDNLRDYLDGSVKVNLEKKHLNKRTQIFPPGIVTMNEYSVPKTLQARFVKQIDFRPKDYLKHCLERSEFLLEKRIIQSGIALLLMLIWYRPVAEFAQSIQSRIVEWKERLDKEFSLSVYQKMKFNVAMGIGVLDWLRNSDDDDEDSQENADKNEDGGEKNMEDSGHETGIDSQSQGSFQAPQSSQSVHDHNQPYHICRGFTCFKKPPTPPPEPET

The assay concerns the target Large T antigen (Simian virus 40) (UniProt P03070). The assay is described as follows: TAg ATPase/helicase activity blockers – biochemical (AID 1903). The settings on record: SV40 large T antigen ATPase/helicase inhibition assay; at 20 µM; active compounds read high.
On to `CN(C)/C=C/C(=O)c1ccc(S(=O)c2ccccc2)cc1` (configuration not stated), for which the inhibition is 12.1% (inactive).
`Cc1cc(/C=N\O)c(C)n1-c1ccncc1`: the inhibition is 7.77% (inactive).
Under `Cc1cc(/C=C2\NC(=S)NC2=O)c(C)n1-c1cccnc1` stands 4.58% (inactive).
On to `Cc1cc(/C=C2/NC(=O)NC2=O)c(C)n1-c1ccncc1`, for which the inhibition is 6.66% (inactive).
Then `Cc1cc(/C=C2/NC(=S)NC2=O)c(C)n1-c1cccnc1`, with 5.09% (inactive); and `COc1ccc2c(c1)CC/C(=C\c1ccc(OC)c(Cn3nc(C)cc3C)c1)C2=O`, with 10.2% (inactive); and `CCCc1nc(-c2ccccc2)c(-c2ccc(OC)c(OC)c2)c(=O)[nH]1`, with 3.66% (inactive).
With `O=C(CSc1nnc(CNC(=O)c2cccs2)o1)NC1CCCC1`, the inhibition is 0.7% (inactive).
In the case of `Cc1ccc(C(=O)Cn2nnc(-c3ccccc3)n2)cc1`, the inhibition is 0.94% (inactive).
Consider `O=C(CCS(=O)(=O)c1cccs1)Nc1ccc(C(=O)NC2CCN(Cc3ccccc3)CC2)cc1`, for which the inhibition was 16.1% (inactive).
With `O=C(CSCc1c(Cl)cccc1Cl)Nc1ccccc1C(=O)N1CCOCC1`, the inhibition was 6.94% (inactive).
Then `CCOC(=O)c1sc(N)c(C(=O)Nc2ccccc2OC)c1C`, with 25.6% (inactive).
Regarding `Cc1ccccc1-n1nnnc1SCC(=O)Nc1ccc(S(=O)(=O)N2CCCC2)cc1`, the inhibition was -7.07% (inactive).
In the case of `Nc1ccc(-c2nc3ccc([N+](=O)[O-])cc3[nH]2)cc1`, the inhibition is 1.62% (inactive).
Under `COc1ccc2nc(-c3ccc(N)cc3)[nH]c2c1` stands 25.1% (inactive); under `CC1CCN(C(=O)COC(=O)CSc2ccc(C(N)=O)cc2[N+](=O)[O-])CC1`, 18.6% (inactive); under `O=C1CCCN1CCCNC(=S)Nc1ccccc1`, 14.1% (inactive).
On to `O=C1CCCN1CCNC(=S)Nc1ccccc1`, for which the inhibition is 1.29% (inactive).
Regarding `COCCOC(=O)C1=C(C)NC(=O)NC1c1ccco1` (configuration not stated), the inhibition was 13% (inactive).
With `Cc1ccc(NC(=O)C(=O)C2C(=O)Nc3ccccc32)cc1` (configuration not stated), the inhibition is 6.13% (inactive).
Under `O=C(Nc1ccc(F)cc1)C(=O)C1C(=O)Nc2ccccc21` (configuration not stated) stands 16.2% (inactive); under `COc1ccc(CC(=O)NCC(=O)N/N=C/c2sccc2C)cc1`, 26.5% (inactive); under `O=S(=O)(c1ccc(NC(=S)N/N=C/c2ccc(N3CCOCC3)cc2)cc1)N1CCOCC1`, 22.6% (inactive).
On to `N#Cc1ccc(/C=N/NC(=S)Nc2ccc(S(=O)(=O)N3CCOCC3)cc2)cc1`, for which the inhibition was 15.2% (inactive).
Then `Cc1ccc(S(=O)(=O)N2CCN(CC(=O)N/N=C\c3ccncc3)CC2)cc1`, with 22% (inactive).
Take `Cc1ccc(S(=O)(=O)N2CCN(CC(=O)N/N=C\c3ccc(Cl)c([N+](=O)[O-])c3)CC2)cc1`: the inhibition was 19.6% (inactive).
Under `CCCCN(C(=O)NC(=O)Nc1ccccc1C)S(C)(=O)=O` stands 12% (inactive); under `COc1ccc(N2C(=O)CSC2c2cccc(F)c2)cc1` (configuration not stated), 9.83% (inactive).
With `CC1CC(C)(C)NC(=S)N1CCCC(=O)N1CCN(c2ccc(F)cc2)CC1` (configuration not stated), the inhibition was 7.98% (inactive).
Under `CCOc1cc2c(cc1OCC)C(c1ccccc1OC)OC(=O)C2` (configuration not stated) stands 2.26% (inactive); under `COc1cc(/C=N\Nc2nc3ccccc3o2)cc(OC)c1OC`, 12.1% (inactive).
Consider `COc1cc(/C=N\Nc2nc3ccccc3[nH]2)cc(OC)c1OC`, for which the inhibition is 22.4% (inactive).
Then `C(=N\Nc1nc2ccccc2[nH]1)/c1ccccc1`, with 24.9% (inactive); and `Cc1ccc(/C=N/Nc2nc3ccccc3[nH]2)s1`, with 18.3% (inactive); and `COc1ccc(/C=N/Nc2nc3ccccc3[nH]2)cc1OC`, with 26.4% (inactive).
With `COc1ccc(/C=N/Nc2nc3ccccc3o2)cc1O`, the inhibition was 28.6% (inactive).
Under `COc1ccc(-c2noc(N3CCC(C(=O)NCCCN4CCCCC4)CC3)n2)cc1` stands 11.4% (inactive).
On to `C/C(=N\NC(=O)c1c(Cl)c(C)nn1C)c1cccc(NC(=O)c2cccc(F)c2)c1`, for which the inhibition is 27.2% (inactive).
Under `O=C(Cc1ccccc1)NCC(=O)N/N=C/c1cccnc1` stands 12.9% (inactive); under `O=C1Nc2ccc(S(=O)(=O)N3CCOCC3)c3cccc1c23`, 3.61% (inactive).
With `CCOC(=O)C1=C(C)NC(=O)C(C(N)=O)C12CCCCC2` (configuration not stated), the inhibition was 4.24% (inactive).
For `CN(CCc1ccccn1)C(=O)CCC1CCCN(C(=O)CN2CCCCCC2)C1` (configuration not stated), the inhibition is 16.4% (inactive).
In the case of `Cc1cccc(Nc2nc3c(S(=O)(=O)c4ccccc4)nnn3c3ccccc23)c1`, the inhibition was 8.95% (inactive).
Under `CCCN1C(=O)/C(=N\OCC(=O)NC23CC4CC(CC(C4)C2)C3)c2ccccc21` stands 19.7% (inactive); under `COc1ccc(C2CC(=O)c3cnc(N4CCc5ccccc54)nc3C2)cc1OC` (configuration not stated), 6.12% (inactive).
On to `CCOC(=O)C(CC)n1nc(C)n2c(cc3sccc32)c1=O` (configuration not stated), for which the inhibition is 9.17% (inactive).
Regarding `Cc1cc(N)ccc1N1CCCC1`, the inhibition is 11.3% (inactive).
With `Cc1cc(N)ccc1-n1c(C)ccc1C`, the inhibition was 15.8% (inactive).
Regarding `Cc1ccc(CNC(C)(C)CO)cc1`, the inhibition is 1.14% (inactive).
Take `Cc1nc(-c2ccccc2O)n(S(=O)(=O)N(C)C)n1`: the inhibition was 12.3% (inactive).
For the compound `CCN(CC(=O)Nc1ccc(NC(C)=O)cc1)C(=O)c1ccc(NC2CC2)c([N+](=O)[O-])c1`, the inhibition is 9.29% (inactive).
Then `CCN(C(=O)c1ccc(Cl)c([N+](=O)[O-])c1)c1ccccc1`, with 4.72% (inactive); and `COCCNC(=O)C(=O)c1cc(C)n(-c2ccc([N+](=O)[O-])cc2)c1C`, with 3.94% (inactive).
In the case of `CCN1C(=O)c2ccccc2Sc2ccc(C(=O)NCCCN3CCCCC3)cc21`, the inhibition is 10.1% (inactive).
Turning to `CCc1nnc(NC(=O)COc2ccc(N(C)S(=O)(=O)c3ccc(C)cc3)cc2)s1`, the inhibition is 4.23% (inactive).
Regarding `C=CCOc1ccc(CNc2ccc3[nH]c(=O)[nH]c3c2)cc1OC`, the inhibition is 13.7% (inactive).
Consider `C=CCOc1ccc(CNc2ccc(NC(=O)CCC)cc2)cc1OCC`, for which the inhibition was 18.3% (inactive).
Then `C=CCOc1cccc(CNc2cccc(C(=O)O)c2)c1`, with 15.2% (inactive); and `Oc1ccc(NCc2cccc(OCc3ccc(F)cc3)c2)cc1`, with 29.3% (inactive); and `C=CCOc1cccc(CNCc2ccncc2)c1`, with 8.06% (inactive).
On to `Fc1ccc(CNc2ccc(CNc3ncn[nH]3)cc2)cc1`, for which the inhibition was 19.6% (inactive).
As for `CNC(=O)COc1coc(CN2CCN(c3ccc(OC)cc3)CC2)cc1=O`, the inhibition is 21.7% (inactive).
In the case of `COc1ccc(-n2ccnc2SCC(=O)Nc2ccccc2)cc1`, the inhibition is 15% (inactive).
Then `CC(=O)c1ccc(N2CCN(C(=O)Cc3cccs3)CC2)cc1`, with 1.64% (inactive); and `Cc1ccc2cccnc2c1N`, with 5.53% (inactive).
Under `Cc1ccc2nc(C)c(C)nc2c1N` stands 17.3% (inactive); under `Cc1cccc(-c2nnc(NC(=O)c3ccco3)s2)c1`, 8.94% (inactive); under `CN(c1ccc(F)cc1)S(=O)(=O)c1ccc2[nH]cc(C(=O)O)c(=O)c2c1`, 5.14% (inactive).
Under `COc1cccc(C(=O)Nc2c3c(nn2-c2ccc([N+](=O)[O-])cc2)CS(=O)(=O)C3)c1` stands 3.72% (inactive); under `CCN(CC)C(=O)CSc1nc2ccc(NC(=O)CSc3nnc(N)s3)cc2s1`, 5.67% (inactive); under `CCN(CC)S(=O)(=O)c1cccc(NC(=O)CSc2nnc(N)s2)c1`, 2.59% (inactive).
For the compound `Cc1cccc(OCC(=O)NNC(=O)CCc2ccccc2)c1`, the inhibition was 15.5% (inactive).
Under `Nc1ccc(S(=O)(=O)NNC(=O)C(=O)NNc2ccccn2)cc1` stands 11.5% (inactive); under `Cn1c(=O)c2c(nc(N3CCOCC3)n2CCSc2ncccn2)n(C)c1=O`, 12.4% (inactive); under `COc1cccc(N=Cc2c(O)n(-c3cccc(C)n3)c(=O)c3ccccc23)c1`, 18% (inactive).
For `COc1ccccc1N=Cc1c(C)[nH]n(-c2ccc(C)cc2C)c1=O`, the inhibition was 27.4% (inactive).
Under `COc1ccc(N=Cc2c(O)n(-c3cccc(C)n3)c(=O)c3ccccc23)c(OC)c1` stands 13.7% (inactive).
As to `COc1cc(SC#N)ccc1N=Cc1c(C)[nH]n(-c2ccc(C)c(C)c2)c1=O`, the inhibition was 35.9% (inactive).
Then `COc1cc(SC#N)ccc1N=Cc1c(C)[nH]n(-c2ccc(Cl)cc2)c1=O`, with 17.5% (inactive); and `COc1cc(S(=O)(=O)Nc2ccc(C)cc2)ccc1N=Cc1c(C)[nH]n(-c2ccc(C)cc2)c1=O`, with 2.78% (inactive); and `CCON1C(=O)CN(C(=O)OC)C1c1ccc(Cl)cc1Cl` (configuration not stated), with 19.9% (inactive).
Consider `Cc1ccccc1NC(=O)Cn1nnc2sc3c(c2c1=O)CC(C)(C)OC3`, for which the inhibition is 7.47% (inactive).
On to `O=C(Nc1ccc(S(=O)(=O)N2CCCCC2)cc1)C1CC(=O)N(Cc2ccccc2)C1` (configuration not stated), for which the inhibition was 16.5% (inactive).
With `CSC1=NCCCN1C(=O)c1c(-c2ccccc2Cl)noc1C`, the inhibition was 10.2% (inactive).
With `O=C(O)C1CCCC[C@H]1C(=O)Nc1ncc([N+](=O)[O-])s1` (some centres not stated), the inhibition was 3.81% (inactive).
Then `COc1ccc(CCNC(=S)Nc2ccc(C(C)C)cc2)cc1`, with 13.7% (inactive); and `CC(/C=C1\SC(=S)N(CC(=O)O)C1=O)=C\c1ccccc1`, with 19.5% (inactive).
Then `CC(=C\c1ccccc1)/C=C1/SC(=S)N(CCC(=O)O)C1=O`, with 0.31% (inactive).
Then `Cc1ccc(-c2n[nH]c(=S)n2C)cc1`, with 14.5% (inactive); and `Cc1ccc(S(=O)(=O)c2c(C)nn(-c3ccccc3)c2OC(=O)c2ccc(Br)o2)cc1`, with 6.66% (inactive).
On to `O=C(Nc1nc2ccccc2n1Cc1ccccc1)c1ccco1`, for which the inhibition is -0.22% (inactive).
For the compound `CCCCC/C(=N\NC(=O)CCC(=O)NCc1ccccc1)c1ccccc1`, the inhibition is -0.61% (inactive).
Under `CCC/C(=N\NC(=O)CCC(=O)NCc1ccccc1)c1ccccc1` stands 8.82% (inactive); under `Cc1ccc(-c2nc(CSCC(=O)NCCCN3CCOCC3)c(C)o2)cc1`, 26.4% (inactive); under `CN(C)c1ccc(C2OC(=O)C3(CCCC3)C(=O)C2(C)C)cc1` (configuration not stated), 1.45% (inactive).
Then `COc1cc(C(=O)OCCN2CCOCC2)ccc1O`, with 25.1% (inactive).
Then `COc1cc(C(=O)OCCCN2CCOCC2)ccc1O`, with 30.9% (inactive).
